Source: PubChem (National Center for Advancing Translational Sciences (NCATS))
Only some compounds are listed: those with a hit (about 8.3% of all), similar ones and a draw of the others.
SW480 rerep: A quantitative high throughput screen for small molecules that induce DNA re-replication in SW480 colon adenocarcinoma cells | SW480 DNA re-replication, Hoechst DNA content imaging, 48 h | Potency, µM (highest dose often 46.1 µM), hits mostly activators | hit rate 1.8% among 340,000 | AID 624297, 2012; further: nearly all actives have a fitted effect of over 55% in size
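First, 250 cells per well were seeded. Next, compound or vehicle (23 nL) was pinned in, plates sat 48 hr at 37 C. Finally Hoechst was added for 40 min before fluorescence scanning.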
VP16 counter: VP16 counterscreen qHTS for inhibitors of ROR gamma transcriptional activity. Drosophila S2 Gal4-VP16 UAS-luciferase, luminescence, 20 h. Potency, µM (titrated, usually from 53.6 µM), most hits filed as inhibitors. hit rate 3.5% among 310,000. AID 2546, 2010;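 further: Gal4-VP16 expression switched on by copper sulfate through the metallothionein promoter; nearly all actives have a fitted effect of over 50% in size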
MCF10A rerep: A quantitative high throughput screen for small molecules that induce DNA re-replication in MCF 10a normal breast cells | AID 624296, 2012 | hit rate 2.9% among 350,000 | Potency, µM (top dose mostly 46.1 µM), most hits filed as activators | MCF 10A DNA re-replication, Hoechst nuclear intensity, 48 h; further: nearly all actives have a fitted effect of over 50% in size
Giardia kill: Small Molecules that selectively kill Giardia lamblia: qHTS. activity change, % at 7.66 µM, hits read low. hit rate 0.15% among 340,000. AID 540267, 2011. Giardia lamblia trophozoite viability; in the data active means activity change below about -80%; inconclusive means between about -30% and that limit;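 further: parasites exposed to compound for two days anaerobically before the ATP read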
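Trophozoites 100 cells/well + cpd; 48 hrs, 37 deg C, anaerobic. ATPLite 1-Step added, 15-30 min RT, luminescence read (ATP-based viability).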
Chronic BCR inh: qHTS Assay to Find Inhibitors of Chronic Active B-Cell Receptor Signaling; ABC-DLBCL IkBa-CBG/CBR reporter, luminescence ratio, 4 h; Potency, µM (top dose mostly 46.1 µM), actives largely listed as inhibitors; hit rate 0.05% among 340,000; AID 493014, 2011; active means well fitted inhibition curve with a large enough effect in the signal ratio, with a control signal flat, not every such curve was filed as active; inconclusive means small, poorly fitted or top-dose-only effect, or effect the other way, or a change in a side signal; the % refers to the signal ratio
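Concentration-response series (up to 46 uM) were applied to TMD8 dual-reporter cells for 4 h at 37C with doxycycline. Green/red ratio, after filter-overlap correction, defined %Activity; red signal alone was normalised to basal cells and zero luminescence.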
RORgamma inh: qHTS for inhibitors of ROR gamma transcriptional activity; Nuclear receptor ROR-gamma (Mus musculus), P51450; Drosophila S2 Gal4-RORgamma UAS-luciferase reporter, 20 h; Potency, µM (doses to about 53.6 µM), usual class: inhibitors; hit rate 5.4% among 310,000; further: nearly all actives have a fitted effect of over 60% in size
Target sequence (P51450 whole entry, looked up, the tested form may be a part): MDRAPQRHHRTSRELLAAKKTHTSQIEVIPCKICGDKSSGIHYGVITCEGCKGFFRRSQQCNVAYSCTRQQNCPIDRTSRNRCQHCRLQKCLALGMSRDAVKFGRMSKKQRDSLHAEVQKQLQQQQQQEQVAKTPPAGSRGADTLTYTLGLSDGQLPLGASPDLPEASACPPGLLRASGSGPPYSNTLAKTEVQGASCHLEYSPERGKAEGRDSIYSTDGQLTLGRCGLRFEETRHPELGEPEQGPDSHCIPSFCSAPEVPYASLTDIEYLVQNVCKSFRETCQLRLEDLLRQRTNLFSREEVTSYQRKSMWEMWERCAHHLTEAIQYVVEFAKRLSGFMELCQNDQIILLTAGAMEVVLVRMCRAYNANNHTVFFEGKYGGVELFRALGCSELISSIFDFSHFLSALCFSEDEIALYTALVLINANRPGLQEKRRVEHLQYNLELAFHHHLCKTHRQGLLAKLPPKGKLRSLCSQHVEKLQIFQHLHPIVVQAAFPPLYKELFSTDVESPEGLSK
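Using a luciferase readout, inhibitors were identified by reduced reporter activity in Drosophila cells coexpressing a copper-inducible Gal4–ROR gamma fusion and UAS-driven Photinus luciferase, incubated 20 hr after 700 uM copper sulfate.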
Of the large screens only hits and unclear results are named; the others gave an inactive call. Unless noted, the call rests on the fitted dose curve; in most records, active means well fitted curve in the direction sought with a large enough effect; inconclusive means small, poorly fitted or top-dose-only effect, or another doubt; inactive means no such curve, though single readings can be large; an effect the other way counts as inactive or inconclusive.

COc1cc(C(CC(=O)Nc2cccc(C)n2)N2Cc3ccccc3C2=O)cc(OC)c1OC (stereo not drawn)	Chronic BCR inh inconclusive
CC(=O)Nc1cc2c(cc1[N+](=O)[O-])-c1ccccc1C2=NO	none (no result: VP16 counter, Chronic BCR inh, RORgamma inh)
O=C(Cc1ccccc1)Nc1ccc2oc(-c3ccncc3)nc2c1	none
Cc1sc2ncnc(Sc3ccccc3C(=O)Nc3ccc(C#N)cc3)c2c1C	SW480 rerep inconclusive
CNc1c(NC(=O)COc2ccc(Cl)cc2)c(=O)oc2ccccc12	Chronic BCR inh inconclusive
CC1CC(C)CN(CC(O)COCc2ccccc2)C1 (stereo not drawn)	Giardia kill inconclusive
CCCc1ncc(CN2CCCCC2C(=O)Nc2ccc(Oc3ccccc3)nc2)cn1 (stereo not drawn)	none (no result: VP16 counter, Chronic BCR inh, RORgamma inh)
CC(=O)CSc1nc(N)c(C#N)c(-c2cccs2)c1C#N	MCF10A rerep inconclusive, Chronic BCR inh inconclusive
COc1cccc(NC(=O)CN(C)C(=O)c2ccc(OCc3ccccc3)c(OC)c2)c1	Chronic BCR inh inconclusive (no result: VP16 counter, RORgamma inh)
COc1ccc(-c2n[nH]c(=S)n2-c2ccc3c(c2)OCCO3)cc1	VP16 counter inconclusive, Chronic BCR inh inconclusive, RORgamma inh 2.8µM
CCOc1ccc(-n2c(SCC(=O)c3c(N)n(C)c(=O)n(C)c3=O)nnc2-c2cccnc2)cc1	none
Cc1cccc(C)c1NC(=O)CC12CCCN1CCC2	none (no result: Giardia kill, Chronic BCR inh)
Cc1ccc(SC2=C(N(C)C)C(=O)c3ccccc3C2=O)cc1	SW480 rerep inconclusive, MCF10A rerep 11.6µM (no result: VP16 counter, Chronic BCR inh, RORgamma inh)
O=C(NC(=S)Nc1ccc(N2CCN(C(=O)c3ccccc3)CC2)cc1)c1cccs1	VP16 counter inconclusive, MCF10A rerep inconclusive, Chronic BCR inh inconclusive, RORgamma inh 5.6µM
Cc1ccc(CC(=O)O/N=C(\N)Cc2ccc([N+](=O)[O-])cc2)cc1	VP16 counter inconclusive
CCOc1ccc(N=Cc2c(C)[nH]n(-c3nc4ccccc4[nH]3)c2=O)cc1	VP16 counter inconclusive, Chronic BCR inh inconclusive, RORgamma inh 14µM
CCCCc1nc2cc(C(=O)N3CCCCC3C(=O)OC)ccc2o1 (stereo not drawn)	VP16 counter inconclusive
O=c1oc2ccccc2c(O)c1Cc1cc(Cl)c2cccnc2c1O	SW480 rerep inconclusive, VP16 counter 1.1µM, MCF10A rerep 5.8µM, Chronic BCR inh inconclusive, RORgamma inh 0.79µM
COc1cc(C=O)ccc1OC(=O)N1CCOCC1	none
CC1CCN(C(c2ccccc2)c2sc3nc(-c4ccco4)nn3c2O)CC1 (stereo not drawn)	none (no result: SW480 rerep, VP16 counter, MCF10A rerep, Giardia kill, RORgamma inh)
O=C(N/N=C/c1ccc([N+](=O)[O-])o1)c1cc2ccccc2o1	SW480 rerep inconclusive, VP16 counter inconclusive, MCF10A rerep inconclusive, Giardia kill -96.2, RORgamma inh inconclusive
c1ccc(-c2nc(-c3ccccn3)nc(-c3ccccn3)n2)nc1	none
Cc1[nH]n(C(N)=S)c(=O)c1N=Nc1cccc(Cl)c1	VP16 counter 1.58µM, MCF10A rerep inconclusive, Chronic BCR inh inconclusive, RORgamma inh 0.282µM
CS(=O)(=O)N1CCC(C(=O)Nc2ccccc2Sc2ccccc2)CC1	VP16 counter 5.62µM, Chronic BCR inh inconclusive, RORgamma inh inconclusive
COc1ccc(-c2cn3nc(N4CCC(C(=O)Nc5cccc(Cl)c5)CC4)sc3n2)cc1	none (no result: SW480 rerep, VP16 counter, MCF10A rerep, Giardia kill, RORgamma inh)
Clc1ccc(-c2cnc3n2CCCCC3)cc1	VP16 counter inconclusive, Giardia kill inconclusive, RORgamma inh 5.6µM
O=C(CCCOc1ccc(Cl)cc1Cl)N/N=C/c1ccco1	none
O=C(N/N=C/c1ccc2cccnc2c1)c1ccco1	VP16 counter 11µM, Chronic BCR inh inconclusive, RORgamma inh inconclusive
NC(=O)c1ccccc1NC(=S)NC(=O)CCc1ccccc1	SW480 rerep 3.26µM, MCF10A rerep 5.8µM, Chronic BCR inh inconclusive, RORgamma inh inconclusive
COCC(=O)Nc1cc(Sc2ccccc2)ccc1N=C(NC(=O)OC)NC(=O)OC	SW480 rerep 17µM, MCF10A rerep 7.5µM (no result: Giardia kill, Chronic BCR inh)
CN1CCN(C(c2ccc(Cl)cc2)c2cc(Cl)c3cccnc3c2O)CC1 (stereo not drawn)	VP16 counter 1.41µM, MCF10A rerep inconclusive, Chronic BCR inh inconclusive, RORgamma inh 3.16µM
CC(C)(C)C(=O)NC(=S)Nc1ccccn1	VP16 counter inconclusive, RORgamma inh 13µM
COCCn1c(C)cc(C(=O)CSc2nnc(C)s2)c1C	VP16 counter 1µM, MCF10A rerep inconclusive, Giardia kill inconclusive, RORgamma inh 0.708µM (no result: Chronic BCR inh)
Cc1ccc(C)c(S(=O)(=O)N2CCCCC2CCNC(=O)C(=O)NCc2ccncc2)c1 (stereo not drawn)	none (no result: VP16 counter, RORgamma inh)
Cc1cccc(CCN2CCN=C2N(C)C)c1	none (no result: VP16 counter, RORgamma inh)
Cc1cc(C)c2nc(NC(=O)c3ccc([N+](=O)[O-])o3)sc2c1	MCF10A rerep inconclusive, Giardia kill -90.4, Chronic BCR inh inconclusive
Cc1ccc(-n2c(=O)c(C#N)cc3c(=O)n4ccccc4nc32)cc1	SW480 rerep 2.1µM, MCF10A rerep inconclusive
COc1ccc2nc(N3CCCCC3)c(C#N)cc2c1	SW480 rerep inconclusive, MCF10A rerep 16µM, Chronic BCR inh inconclusive
O=C(c1ccc2nc(-c3ccco3)c(-c3ccco3)nc2c1)N1CCN(c2ccccc2)CC1	SW480 rerep inconclusive, MCF10A rerep 16.4µM, Chronic BCR inh inconclusive
COc1ccc(OC)c(-c2csc(NC(=O)Cn3[nH]c(=O)c4ccccc4c3=O)n2)c1	SW480 rerep 8.2µM, VP16 counter inconclusive, MCF10A rerep inconclusive, RORgamma inh inconclusive
Cc1cnc(CNc2ccnc(-c3ccc(C(=O)N(C)C)cc3)n2)cn1	none (no result: SW480 rerep, MCF10A rerep, Giardia kill, Chronic BCR inh)
CSc1ccccc1NC(=O)COC(=O)Cn1cc(C(F)(F)F)ccc1=O	none (no result: VP16 counter, RORgamma inh)
CC1CCN(C(=S)SCc2nc(N)nc(Nc3ccccc3)n2)CC1	none
COc1ccc(C(=O)N/N=C(\Cc2ncc[nH]2)c2ccccc2)cc1	SW480 rerep 9.2µM, MCF10A rerep inconclusive, Chronic BCR inh inconclusive, RORgamma inh inconclusive
CCSc1nnc(NC(=O)CSc2c(Cl)cccc2Cl)s1	RORgamma inh 11µM
Oc1c(N=NC(=S)Nc2ccccc2F)c2ccccc2n1Cc1ccccc1Cl	VP16 counter 6.3µM, Chronic BCR inh inconclusive, RORgamma inh 2.2µM
COc1ccc(-c2nc(-c3ccccc3)oc2Nc2ccccc2C)cc1	none (no result: SW480 rerep, MCF10A rerep, Giardia kill, Chronic BCR inh)
